# Data published in the supplement of paper PMC7830784.
# Tested on: Brugia pahangi adult female
# Assay: IC50 motility inhibition on day 3
# Settings: 3 days
# Method: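 Single adult female Brugia pahangi worms in 24-well plates (RPMI-1640, 5% FBS, 37 °C) were treated with 10 µM of each compound from a 2121-drug library (4 replicates; 1% DMSO vehicle and 10 µM auranofin controls). Motility was recorded with WormAssay dark-field imaging, and % inhibition of motility on day 3 is relative to vehicle. IC50 values for selected hits come from a 6-point dilution series (30 to 0.1 µM) fitted in GraphPad Prism.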
row,Structure (SMILES),IC50 motility inhibition on day 3
1,Clc1ccccc1C(c1ccccc1)(c1ccccc1)n1ccnc1 [clotrimazole],5.5 µM
2,C[n+]1cc2c3c(ccc2c2ccc4cc5c(cc4c21)OCO5)OCO3 [Sanguinarine chloride],6.08 µM
3,Cc1cc2nc3c(=O)[nH]c(=O)nc-3n(C[C@H](O)[C@H](O)[C@H](O)CO)c2cc1C [riboflavin],16 µM
4,O=C1C(O)=C([C@H]2CC[C@H](c3ccc(Cl)cc3)CC2)C(=O)c2ccccc21 [atovaquone],4.16 µM
5,Clc1ccc(CSC(Cn2ccnc2)c2ccc(Cl)cc2Cl)cc1 (stereo not given) [sulconazole nitrate],4.62 µM
6,N=C(NCCCCCCNC(=N)NC(=N)Nc1ccc(Cl)cc1)NC(=N)Nc1ccc(Cl)cc1 [chlorhexidine],9.13 µM
7,Oc1c(Cl)cc(Cl)cc1Sc1cc(Cl)cc(Cl)c1O [bithionol],6.1 µM
8,Clc1ccc(COC(Cn2ccnc2)c2ccc(Cl)cc2Cl)cc1 (stereo not given) [econazole nitrate],3.97 µM
9,O=[N+]([O-])c1ccc(O)c2ncccc12 [nitroxoline],6.7 µM
10,CCCCCCCCNC(C)C(O)c1ccc(SC(C)C)cc1 (stereo not given) [suloctidil],3.66 µM
